# Assay results published in PubChem BioAssay.
# A number with no mark means an inactive call. The source made the active and inactive calls. Rule as the data show it, unless noted: active = inhibition above about 30%; inactive = the rest.
# Molecular target: Nuclear receptor coactivator 3 (Homo sapiens) (UniProt Q9Y6Q9)
# Experiment: NCOA3 GAL4-fusion reporter inhibition – cell-based, luminescence, quadruplicate, confirmation (AID 588792;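 active = mean inhibition over 43.08%, the solvent-only control mean plus 3 SD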;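 also: 0% = DMSO treated cells and 100% = gossypol at 36 µM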)
# Settings: HEK293 GAL4-SRC3 luciferase reporter, at 3.6 µM, active compounds read high
# Chain of Nuclear receptor coactivator 3 (Homo sapiens) (Q9Y6Q9 whole entry, looked up, the tested form may be a part): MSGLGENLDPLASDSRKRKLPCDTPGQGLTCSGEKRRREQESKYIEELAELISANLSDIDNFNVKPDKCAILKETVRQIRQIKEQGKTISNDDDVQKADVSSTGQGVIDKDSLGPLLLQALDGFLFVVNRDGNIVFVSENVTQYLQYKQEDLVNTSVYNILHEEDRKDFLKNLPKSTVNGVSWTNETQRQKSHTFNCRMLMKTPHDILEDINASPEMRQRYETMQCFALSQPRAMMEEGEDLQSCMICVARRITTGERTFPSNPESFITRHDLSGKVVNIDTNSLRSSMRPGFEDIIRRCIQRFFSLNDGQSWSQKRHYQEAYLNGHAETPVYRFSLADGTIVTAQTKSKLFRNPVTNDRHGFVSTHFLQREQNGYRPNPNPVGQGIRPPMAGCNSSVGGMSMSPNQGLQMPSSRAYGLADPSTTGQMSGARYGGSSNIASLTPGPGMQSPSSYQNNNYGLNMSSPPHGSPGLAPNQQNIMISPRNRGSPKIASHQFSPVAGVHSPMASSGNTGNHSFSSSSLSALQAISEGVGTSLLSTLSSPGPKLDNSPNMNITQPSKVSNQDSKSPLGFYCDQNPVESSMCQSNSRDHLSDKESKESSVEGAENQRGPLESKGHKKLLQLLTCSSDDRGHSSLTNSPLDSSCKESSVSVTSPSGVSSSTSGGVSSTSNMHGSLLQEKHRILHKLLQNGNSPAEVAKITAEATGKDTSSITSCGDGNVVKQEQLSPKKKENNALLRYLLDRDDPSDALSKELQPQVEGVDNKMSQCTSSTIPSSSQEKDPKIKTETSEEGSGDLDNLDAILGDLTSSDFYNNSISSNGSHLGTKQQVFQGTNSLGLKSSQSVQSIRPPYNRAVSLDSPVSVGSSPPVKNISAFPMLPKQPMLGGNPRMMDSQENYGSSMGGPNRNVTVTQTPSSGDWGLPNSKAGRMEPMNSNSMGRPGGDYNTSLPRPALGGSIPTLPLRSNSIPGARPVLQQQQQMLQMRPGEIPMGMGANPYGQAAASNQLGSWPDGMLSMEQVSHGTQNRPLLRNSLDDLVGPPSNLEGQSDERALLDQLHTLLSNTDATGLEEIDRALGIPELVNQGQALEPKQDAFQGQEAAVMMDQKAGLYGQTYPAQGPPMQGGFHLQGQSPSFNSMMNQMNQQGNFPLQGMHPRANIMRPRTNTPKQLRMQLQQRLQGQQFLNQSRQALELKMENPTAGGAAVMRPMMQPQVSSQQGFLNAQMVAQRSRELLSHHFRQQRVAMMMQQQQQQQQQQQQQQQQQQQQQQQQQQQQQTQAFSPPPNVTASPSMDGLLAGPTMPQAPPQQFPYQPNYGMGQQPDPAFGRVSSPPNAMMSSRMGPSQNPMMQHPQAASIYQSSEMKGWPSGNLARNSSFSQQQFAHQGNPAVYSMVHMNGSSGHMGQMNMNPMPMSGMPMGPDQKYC
row,SMILES,inhibition
1,CCc1ccc(OCC(=O)NC(NC(=S)Nc2ccc(Cl)cc2)C(Cl)(Cl)Cl)cc1 (stereo not given),-0.7%
2,O=C(Nc1sc2c(c1C(=O)O)CCCC2)c1ccc(F)cc1,0.98%
3,COc1cc(NC(=O)c2cccs2)c(C(=O)OCC(=O)c2cc(C)n(-c3ccc(F)cc3)c2C)cc1OC,5.85%
4,C/C(N)=C(/C#N)C(=O)COC(=O)c1ccc(C#N)cc1,-7.91%
5,O=C(NN=Cc1ccccc1O)c1cccc([N+](=O)[O-])c1,52.8% (active)
6,Cc1[nH]nc(-c2ccc(O)cc2O)c1Oc1ccccc1,3.77%
7,O=C(NC1CCCC1)c1cc(COc2ccc3ncccc3c2)on1,19.7%
8,CCc1ccc2nc3nc(C)cc(C)c3c(N)c2c1,20.2%
9,Cc1ccc(C2(c3ccc(C)cc3)CC2C(=O)Nc2ccc([N+](=O)[O-])cc2O)cc1 (stereo not given),11.3%
10,O=C(CN1C(=O)C(=O)N(C2CCCC2)C1=O)Nc1ccccc1OC(F)F,10.1%
11,Cc1cccc(OCC(=O)NCC(=O)N/N=C/c2ccc(O)cc2O)c1,15.4%
12,CCC(=O)NC(c1cccs1)c1cc(Cl)c2cccnc2c1O (stereo not given),20.9%
13,Cc1cc(C)c2nc(C(F)(F)F)c(C#N)c(N)c2c1,45.1% (active)
14,O=S(=O)(c1ccccc1)c1nc(Nc2cccc(O)c2)sc1Cl,-4.35%
15,Cc1ccc(O)c(C(=O)c2cnc3c(c2)COc2ccccc2-3)c1,-8.22%
16,CC1(C)CC2(CC(c3ccccc3F)c3cc(Cl)c(O)cc3O2)NC(=S)N1 (stereo not given),16.6%
17,Cc1ccc(C(=O)C[n+]2cc(-c3ccccc3)n3c2CCCCC3)cc1,6.68%
18,CC(C)c1nc(Cl)c(C#N)c2c1CCCC2,26%
19,Cc1cccc(C)c1-n1c(C)cc(/C=N\NC(=O)CC(=O)NC2CCCCC2)c1C,-17.4%
20,CC1=[N+]([O-])C(C)(C)CC(C)(C)c2ccccc21,3.29%

row,SMILES,inhibition
1,CCCCN(CCCC)C(=O)CSc1nnc(-c2cc(OC)c(OC)c(OC)c2)o1,-1.92%
2,Cc1ccc(-c2c[n+](Cc3ccc(Cl)c(Cl)c3)c3n2CCC3)cc1,17.6%
3,O=C(NCc1cccs1)C1CCCN(C(=O)Nc2ccc(F)cc2)C1 (stereo not given),-1.07%
4,COc1ccc(C2OC(=O)CC2C(=O)NCc2ccc(F)cc2)cc1OC (stereo not given),-5.31%
5,COc1ccc(C(C)=O)cc1CSc1nnc(Nc2ccccc2)s1,9.88%
6,O=C(Nc1ccc([N+](=O)[O-])cc1)Nc1nc(-c2ccc(Cl)s2)cs1,60.4% (active)
7,CCN1C/C(=C/c2ccc(N3CCOCC3)cc2)C(=O)/C(=C/c2ccc(N3CCOCC3)cc2)C1,40.8%
8,COc1ccc(C(=O)/C=C/c2cc(OC)c(O)c(OC)c2)c(F)c1,26.6%
9,COc1ccc(C(=O)Nc2c(-c3cccs3)c(=O)c3ccccc3n2C)cc1,-10.2%
10,Cc1ccc(C)c(S(=O)(=O)N2CCCCC2CCNC(=O)C(=O)NCc2ccncc2)c1 (stereo not given),0.55%
11,O=C(c1ccc(S(=O)(=O)Nc2cccc(C(F)(F)F)c2)cc1)N1CCC1,-2.7%
12,COc1cccc(CNCCO)c1OCc1ccccc1,-2.38%
13,COc1cccc(/C=N/Nc2ncnc(Cl)c2N)c1O,78.1% (active)
14,CCc1[nH]nc2c1C(C1C=CCCC1)C(C#N)=C(N)O2 (stereo not given),24.7%
15,Cc1c(Cl)cccc1NC(=O)Nc1ccccc1C(N)=O,29.1%
16,CN(Cc1cccc(F)c1)C(=O)C1CC(=O)N(Cc2ccco2)C1 (stereo not given),-0.39%
17,Cc1cc(/C=C2\SC(=S)N(C)C2=O)c(C)n1-c1cccc(O)c1,51.6% (active)
18,Cn1nc(CC(=O)Nc2ccc3c(c2)OCCO3)c2ccccc2c1=O,9.58%
19,Cc1ccc(S(=O)(=O)NCCC(=O)N2CCN(c3ccccc3)CC2)cc1C,6.68%
20,COc1ccc(S(=O)(=O)N2CCCCCC2)cc1C(=O)N(C)CC(=O)Nc1cc(C)ccc1C,8.3%

# Test system: transactivating tegument protein VP16 (Human herpesvirus 1), Gal4-VP16 luciferase reporter
# Experiment: repression of VP16-driven luciferase reporter – cell-based, luminescence, high throughput, counter-screen for SRC3 inhibitor project (AID 588794)
# Settings: mammalian cells, at 3.6 µM, active compounds read high
row,SMILES,inhibition
1,CCc1ccc(OCC(=O)NC(NC(=S)Nc2ccc(Cl)cc2)C(Cl)(Cl)Cl)cc1 (stereo not given),0.6%
2,O=C(Nc1sc2c(c1C(=O)O)CCCC2)c1ccc(F)cc1,27.5%
3,COc1cc(NC(=O)c2cccs2)c(C(=O)OCC(=O)c2cc(C)n(-c3ccc(F)cc3)c2C)cc1OC,2.26%
4,C/C(N)=C(/C#N)C(=O)COC(=O)c1ccc(C#N)cc1,-0.63%
5,O=C(NN=Cc1ccccc1O)c1cccc([N+](=O)[O-])c1,51.8% (active)
6,Cc1[nH]nc(-c2ccc(O)cc2O)c1Oc1ccccc1,10.3%
7,O=C(NC1CCCC1)c1cc(COc2ccc3ncccc3c2)on1,43.3% (active)
8,CCc1ccc2nc3nc(C)cc(C)c3c(N)c2c1,32.7% (active)
9,Cc1ccc(C2(c3ccc(C)cc3)CC2C(=O)Nc2ccc([N+](=O)[O-])cc2O)cc1 (stereo not given),19.4%
10,O=C(CN1C(=O)C(=O)N(C2CCCC2)C1=O)Nc1ccccc1OC(F)F,-11.8%
11,Cc1cccc(OCC(=O)NCC(=O)N/N=C/c2ccc(O)cc2O)c1,14%
12,CCC(=O)NC(c1cccs1)c1cc(Cl)c2cccnc2c1O (stereo not given),25.6%
13,Cc1cc(C)c2nc(C(F)(F)F)c(C#N)c(N)c2c1,31.6% (active)
14,O=S(=O)(c1ccccc1)c1nc(Nc2cccc(O)c2)sc1Cl,0.89%
15,Cc1ccc(O)c(C(=O)c2cnc3c(c2)COc2ccccc2-3)c1,5.53%
16,CC1(C)CC2(CC(c3ccccc3F)c3cc(Cl)c(O)cc3O2)NC(=S)N1 (stereo not given),6.57%
17,Cc1ccc(C(=O)C[n+]2cc(-c3ccccc3)n3c2CCCCC3)cc1,22.9%
18,CC(C)c1nc(Cl)c(C#N)c2c1CCCC2,37% (active)
19,Cc1cccc(C)c1-n1c(C)cc(/C=N\NC(=O)CC(=O)NC2CCCCC2)c1C,-15.1%
20,CC1=[N+]([O-])C(C)(C)CC(C)(C)c2ccccc21,6.25%

row,SMILES,inhibition
1,CCCCN(CCCC)C(=O)CSc1nnc(-c2cc(OC)c(OC)c(OC)c2)o1,4.79%
2,Cc1ccc(-c2c[n+](Cc3ccc(Cl)c(Cl)c3)c3n2CCC3)cc1,25.3%
3,O=C(NCc1cccs1)C1CCCN(C(=O)Nc2ccc(F)cc2)C1 (stereo not given),5.59%
4,COc1ccc(C2OC(=O)CC2C(=O)NCc2ccc(F)cc2)cc1OC (stereo not given),-5.19%
5,COc1ccc(C(C)=O)cc1CSc1nnc(Nc2ccccc2)s1,19.3%
6,O=C(Nc1ccc([N+](=O)[O-])cc1)Nc1nc(-c2ccc(Cl)s2)cs1,71.6% (active)
7,CCN1C/C(=C/c2ccc(N3CCOCC3)cc2)C(=O)/C(=C/c2ccc(N3CCOCC3)cc2)C1,22.6%
8,COc1ccc(C(=O)/C=C/c2cc(OC)c(O)c(OC)c2)c(F)c1,17.7%
9,COc1ccc(C(=O)Nc2c(-c3cccs3)c(=O)c3ccccc3n2C)cc1,7.07%
10,Cc1ccc(C)c(S(=O)(=O)N2CCCCC2CCNC(=O)C(=O)NCc2ccncc2)c1 (stereo not given),7.08%
11,O=C(c1ccc(S(=O)(=O)Nc2cccc(C(F)(F)F)c2)cc1)N1CCC1,-5.66%
12,COc1cccc(CNCCO)c1OCc1ccccc1,8.14%
13,COc1cccc(/C=N/Nc2ncnc(Cl)c2N)c1O,71.7% (active)
14,CCc1[nH]nc2c1C(C1C=CCCC1)C(C#N)=C(N)O2 (stereo not given),21.2%
15,Cc1c(Cl)cccc1NC(=O)Nc1ccccc1C(N)=O,27.1%
16,CN(Cc1cccc(F)c1)C(=O)C1CC(=O)N(Cc2ccco2)C1 (stereo not given),-6.54%
17,Cc1cc(/C=C2\SC(=S)N(C)C2=O)c(C)n1-c1cccc(O)c1,38% (active)
18,Cn1nc(CC(=O)Nc2ccc3c(c2)OCCO3)c2ccccc2c1=O,34% (active)
19,Cc1ccc(S(=O)(=O)NCCC(=O)N2CCN(c3ccccc3)CC2)cc1C,-3.89%
20,COc1ccc(S(=O)(=O)N2CCCCCC2)cc1C(=O)N(C)CC(=O)Nc1cc(C)ccc1C,10.6%
